SMILES strings stand for the structures. Inconclusive results are not listed. Where a call stands in place of a potency, no number is given. Calls of active or inactive are those of the source. Calls come from the whole dose curve; as a rule, active = well fitted curve in the direction sought with a large enough effect; inconclusive = small, poorly fitted or top-dose-only effect, or another doubt; inactive = no such curve, though single readings can be large; an effect the other way counts as inactive or inconclusive.

Chain of Muscarinic acetylcholine receptor M1 (Rattus norvegicus) (P08482 whole entry, looked up): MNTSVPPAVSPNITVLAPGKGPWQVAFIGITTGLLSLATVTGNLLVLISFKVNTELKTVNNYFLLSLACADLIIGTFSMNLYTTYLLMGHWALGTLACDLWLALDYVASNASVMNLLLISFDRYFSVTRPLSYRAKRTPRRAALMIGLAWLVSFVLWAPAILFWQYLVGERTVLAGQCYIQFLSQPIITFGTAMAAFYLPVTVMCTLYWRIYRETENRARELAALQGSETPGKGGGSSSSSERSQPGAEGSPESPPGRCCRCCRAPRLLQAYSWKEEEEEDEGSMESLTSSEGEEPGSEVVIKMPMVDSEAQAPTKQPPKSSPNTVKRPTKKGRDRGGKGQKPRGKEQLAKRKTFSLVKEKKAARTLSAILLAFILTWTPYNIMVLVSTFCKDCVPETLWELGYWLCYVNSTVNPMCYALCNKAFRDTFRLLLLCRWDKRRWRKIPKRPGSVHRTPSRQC

System in one assay: not listed separately
Briefly: qHTS Assay for Identification of Small Molecule Antagonists for Thrombopoietin (TPO) Signaling Pathway (AID 918). Note: potency is the fitted concentration of half-maximal effect; nearly all actives have a fitted effect of over 60% in size. The note with it: TPO-dependent cell signaling reporter, antagonist mode. The procedure, abridged: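 Antagonist mode at EC50 TPO (26 pM) in IL-3-free medium; murine Ba/F3 cells with human TPO receptor and GPIIb-promoter luciferase, 24 hrs at 37 C before luminescent detection.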
For the molecule `Cc1nc(-c2ccc(-c3ccc(C(=O)N4CCc5cc6c(cc54)C4(CCN(C)CC4)CO6)cc3)c(C)c2)no1`, the Potency was 12.6 µM (active).

Regarding `CN[C@@H]1C[C@@H](c2ccc(Cl)c(Cl)c2)c2ccccc21`, the Potency was 12.6 µM (active).

`Cc1c(C(=O)c2cccc3ccccc23)c2cccc3c2n1[C@H](CN1CCOCC1)CO3`: the Potency was 12.6 µM (active).

System in a further assay: not listed separately
Briefly: Cell Viability - LYMP2-001 (AID 921). Note: nearly all actives have a fitted effect of over 70% in size. The note with it: LYMP2-001 lymphoblastoid cell viability; series mostly up to 92.2 µM. An outline of the steps: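 Human lymphoblastoid cells (Coriell), 2500 per well, were preincubated 5 hr at 37 C, then exposed to compounds in complete medium for 24 hr at 37 C. Cellular ATP was read by CellTiter-Glo luminescence; AC50 from Hill fits of concentration-response data.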
Consider `Nc1ccc([N+](=O)[O-])cc1`, for which the Potency entry was “inactive”.

In the case of `CC(C)(O)C(=O)Nc1ccc([N+](=O)[O-])c(C(F)(F)F)c1`, the Potency result was “inactive”.

For the molecule `CCOCCOC(C)=O`, the Potency result was “inactive”.

Turning to `CCOP(=O)(NC(C)C)Oc1ccc(SC)c(C)c1` (centres undefined), the Potency result is “inactive”.

Turning to `CN(C)NC(=O)CCC(=O)O`, the Potency result is “inactive”.

`CCCCCCCCc1ccc(O)cc1`: the Potency result is “inactive”.

In the case of `OCCCBr`, the Potency entry was “inactive”.

In the case of `O=[N+]([O-])c1c2ccccc2cc2ccccc12`, the Potency entry was “inactive”.

As for `Nc1ccc(Sc2ccc(N)cc2)cc1`, the Potency result was “inactive”.

Take `O=S(=O)(c1ccc(Cl)cc1)c1ccc(Cl)cc1`: the Potency result is “inactive”.

Turning to `O=C(O)C(Cl)Cl`, the Potency result is “inactive”.

Regarding `CCCCC(CC)COC(=O)c1ccccc1C(=O)OCC(CC)CCCC` (centres undefined), the Potency result was “inactive”.

With `C=CC(=O)NCNC(=O)C=C`, the Potency result was “inactive”.

Take `O=C(O)COc1ccccc1`: the Potency entry was “inactive”.

Take `O=[N+]([O-])c1cc([N+](=O)[O-])c2ccccc2c1`: the Potency result is “inactive”.

Take `c1cc2ccc3cccc4ccc(c1)c2c34`: the Potency result was “inactive”.

Consider `CCCCOC(=O)c1ccccc1C(=O)OCc1ccccc1`, for which the Potency entry is “inactive”.

Regarding `C1CCC(NC2CCCCC2)CC1`, the Potency result is “inactive”.

For the molecule `O=[N+]([O-])c1c(Cl)c(Cl)cc(Cl)c1Cl`, the Potency entry is “inactive”.

Turning to `Nc1ccc(Cl)cc1`, the Potency entry was “inactive”.

The next assay has as its target Muscarinic acetylcholine receptor M1 (Rattus norvegicus) (UniProt P08482). Briefly: qHTS Assay for Antagonists of Acetylcholine Muscarinic M1 Receptor: Kinetic Measurement of Intracellular Calcium Response (AID 943). Note: nearly all actives have a fitted effect of over 75% in size. Note: potency is the fitted concentration of half-maximal effect. The note with it: M1-expressing cells, kinetic intracellular calcium fluorescence; series mostly up to 35.3 µM. The procedure, abridged: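 Quantitative HTS in CHO-M1 (rat receptor) cells: 10 min compound exposure ahead of 100 nM carbachol, Fluo-4 fluorescence followed 4 min, value expressed as peak-to-basal ratio.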
With `CN[C@@H]1C[C@@H](c2ccc(Cl)c(Cl)c2)c2ccccc21`, the Potency was 2.24 µM (active).

Take `c1ccc(CCCN2CCN(CCOC(c3ccccc3)c3ccccc3)CC2)cc1`: the Potency is 0.891 µM (active).

Take `C#CCOC(=O)C1=CCCN(C)C1`: the Potency entry was “inactive”.

Turning to `CNCCc1ccc(O)c(O)c1`, the Potency entry is “inactive”.

The next assay shares this target. Briefly: qHTS Assay for Antagonists of Acetylcholine Muscarinic M1 Receptor: Measurement of IP-One Response (AID 944). Note: nearly all actives have a fitted effect of over 75% in size. Note: potency is the fitted concentration of half-maximal effect. The note with it: CHO-M1 cells, IP-One HTRF, antagonist mode; series mostly up to 46.1 µM. An outline of the steps:
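Antagonism was measured as loss of carbachol-driven (EC80) IP1 accumulation in CHO cells carrying rat M1, using a homogeneous IP-One TR-FRET kit read at 620 and 665 nm.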
In the case of `CCCCc1ccc(C(=O)O)nc1`, the Potency result was “inactive”.

Consider `CN[C@@H]1C[C@@H](c2ccc(Cl)c(Cl)c2)c2ccccc21`, for which the Potency entry is “inactive”.

As to `c1ccc(CCCN2CCN(CCOC(c3ccccc3)c3ccccc3)CC2)cc1`, the Potency is 8.91 µM (active).

For `c1ccc2sc(C3(N4CCCCC4)CCCCC3)cc2c1`, the Potency result was “inactive”.

With `C#CCOC(=O)C1=CCCN(C)C1`, the Potency result was “inactive”.

Take `CNCCc1ccc(O)c(O)c1`: the Potency result was “inactive”.

The target in the next assay is Pyruvate kinase (Leishmania mexicana) (UniProt Q27686). Nature of the assay: qHTS Validation Assay for Inhibitors of Leishmania Mexicana Pyruvate Kinase (AID 945). The note with it: purified L. mexicana pyruvate kinase, enzyme activity, E451W mutant enzyme; series mostly up to 57.5 µM. An outline of the steps: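 The enzyme is a highly purified E451W mutant of LmPYK used at 0.2 nM. It converts 0.5 mM PEP and 0.1 mM ADP over 1 h at room temperature; product ATP is quantified by luciferase luminescence relative to DMSO controls.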
Chain of Pyruvate kinase (Leishmania mexicana) (Q27686 2-499 E452W): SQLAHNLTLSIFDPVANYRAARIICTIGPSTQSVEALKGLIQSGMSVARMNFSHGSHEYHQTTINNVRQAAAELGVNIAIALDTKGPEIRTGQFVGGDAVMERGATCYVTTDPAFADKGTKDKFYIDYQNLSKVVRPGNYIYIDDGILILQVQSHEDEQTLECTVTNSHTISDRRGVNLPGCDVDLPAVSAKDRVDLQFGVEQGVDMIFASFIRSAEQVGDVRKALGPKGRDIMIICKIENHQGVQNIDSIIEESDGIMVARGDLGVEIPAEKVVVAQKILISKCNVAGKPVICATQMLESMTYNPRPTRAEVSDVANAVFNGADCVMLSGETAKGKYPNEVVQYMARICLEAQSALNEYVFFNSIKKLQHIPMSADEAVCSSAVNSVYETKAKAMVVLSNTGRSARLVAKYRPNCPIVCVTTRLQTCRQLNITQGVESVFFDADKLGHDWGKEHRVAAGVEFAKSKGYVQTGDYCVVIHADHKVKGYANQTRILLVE
As for `CCCCc1ccc(C(=O)O)nc1`, the molecule was called inactive.

As for `Cc1nc(-c2ccc(-c3ccc(C(=O)N4CCc5cc6c(cc54)C4(CCN(C)CC4)CO6)cc3)c(C)c2)no1`, the call was inactive.

As to `S=C(NC1CCCCC1)N1CCC(c2cnc[nH]2)CC1`, the outcome was inactive.

On to `CN[C@@H]1C[C@@H](c2ccc(Cl)c(Cl)c2)c2ccccc21`, for which the call was inactive.

On to `c1ccc(CCCN2CCN(CCOC(c3ccccc3)c3ccccc3)CC2)cc1`, for which the result was inactive.

On to `c1ccc2sc(C3(N4CCCCC4)CCCCC3)cc2c1`, for which the molecule was called inactive.

For `Cc1c(C(=O)c2cccc3ccccc23)c2cccc3c2n1[C@H](CN1CCOCC1)CO3`, the call was inactive.

For `C#CCOC(=O)C1=CCCN(C)C1`, the result was inactive.

In the case of `CNCCc1ccc(O)c(O)c1`, the outcome was inactive.

System in the next assay: not listed separately
Nature of the assay: MultiTox-Fluor Cytotoxicity Assay - LYMP1-001 - Dead Cells (AID 946).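 Note: cells exposed to compound for 16 h.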 The note with it: LYMP1-001 lymphoblastoid cells, dead-cell protease fluorescence; series mostly up to 92.2 µM. An outline of the steps: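 Seed 2500 LYMP1-001 cells/well, incubate 5 hr at 37 C; add compound, 16 hr at 37 C; add MultiTox-Fluor reagent, 60 min RT; read dead-cell fluorescence Ex/Em=485/520. Normalize to DMSO and 15 uM tetraoctylammonium bromide.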
As to `Nc1ccc([N+](=O)[O-])cc1`, the molecule was called inactive.

With `CC(C)(O)C(=O)Nc1ccc([N+](=O)[O-])c(C(F)(F)F)c1`, the call was inactive.

On to `CCOCCOC(C)=O`, for which the outcome was inactive.

For `CCOP(=O)(NC(C)C)Oc1ccc(SC)c(C)c1` (centres undefined), the result was inactive.

`CN(C)NC(=O)CCC(=O)O`: the result was inactive.

With `CCCCCCCCc1ccc(O)cc1`, the result was inactive.

In the case of `CN(C)[C@@H]1C(=O)C(C(N)=O)=C(O)[C@@]2(O)C(=O)C3=C(O)c4c(O)cccc4[C@@](C)(O)[C@H]3[C@H](O)[C@@H]12`, the molecule was called inactive.

As to `OCCCBr`, the call was inactive.

Consider `O=[N+]([O-])c1c2ccccc2cc2ccccc12`, for which the call was inactive.

`Nc1ccc(Sc2ccc(N)cc2)cc1`: the molecule was called inactive.

Turning to `O=S(=O)(c1ccc(Cl)cc1)c1ccc(Cl)cc1`, the molecule was called inactive.

For `O=C(O)C(Cl)Cl`, the result was inactive.

In the case of `CCCCC(CC)COC(=O)c1ccccc1C(=O)OCC(CC)CCCC` (centres undefined), the molecule was classed as inactive.

Regarding `C=CC(=O)NCNC(=O)C=C`, the molecule was classed as inactive.

As to `O=C(O)COc1ccccc1`, the molecule was classed as inactive.

Turning to `O=[N+]([O-])c1cc([N+](=O)[O-])c2ccccc2c1`, the molecule was classed as inactive.

`c1cc2ccc3cccc4ccc(c1)c2c34`: the molecule was called inactive.

Regarding `CCCCOC(=O)c1ccccc1C(=O)OCc1ccccc1`, the result was inactive.

As for `C1CCC(NC2CCCCC2)CC1`, the molecule was classed as inactive.

For `Nc1ccc(Cl)cc1N`, the molecule was classed as inactive.

As to `O=[N+]([O-])c1c(Cl)c(Cl)cc(Cl)c1Cl`, the result was inactive.

Take `Nc1ccc(Cl)cc1`: the call was inactive.

The record behind these values is PubChem BioAssay (NCATS).
